Screening data (PubChem BioAssay)
Hits are enriched below; roughly 8.7% of the tested compounds scored in any of these assays.
Vaccinia Venus = qHTS for Stage-Specific Inhibitors of Vaccinia Orthopoxvirus: Venus Reporter Primary qHTS | Vaccinia virus Venus reporter expression, fluorescence | Potency, µM (top dose mostly 36.5 µM), actives largely listed as inhibitors | 330,000 compounds, 0.46% hits | AID 720580, 2013; calls by dose curve; tested in A549 cells; further: nearly all actives have a fitted effect of over 30% in size
Vaccinia mCherry = qHTS for Stage-Specific Inhibitors of Vaccinia Orthopoxvirus: mCherry Reporter Primary qHTS; Vaccinia virus mCherry reporter infection, fluorescence; 310,000 compounds, 0.63% hits; Potency, µM (titrated, usually from 36.5 µM), actives largely listed as inhibitors; calls by dose curve; tested in A549 cells; further: nearly all actives have a fitted effect of over 35% in size
Pf growth 96h = Primary qHTS for delayed death inhibitors of the malarial parasite plastid, 96 hour incubation. P. falciparum luciferase reporter growth, 96 h. 320,000 compounds, 6.9% hits. Potency, µM (doses to about 28.7 µM), actives largely listed as inhibitors
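Two-generation exposure (96 h) targets delayed-death phenotype. Reporter parasites carrying integrated firefly luciferase, in red cells at 2% hematocrit and 0.05% parasitemia final, kept at 37 C, 5% CO2; luminescence loss indicates inhibition.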
AMA1 RON2 block = qHTS for Inhibitors of AMA1-RON; Towards Development of Antimalarial Drug Lead: Primary Screen; 360,000 compounds, 0.2% hits; Plasmodium falciparum AMA1 (3D7) - RON2 peptide interaction; AlphaScreen AMA1-biotinylated RON2 peptide binding; Potency, µM (highest dose often 58.2 µM), most hits filed as inhibitors; further: nearly all actives have a fitted effect of over 45% in size
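AMA1 (3D7) with his tag at 25 nM final met compounds first, then biotinylated RON2 peptide at 25 nM; detection used donor plus acceptor beads, 10 µg/mL apiece, read by AlphaScreen after 30 min at room temperature.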
Pf growth 48h = Primary qHTS for delayed death inhibitors of the malarial parasite plastid, 48 hour incubation; P. falciparum luciferase growth in erythrocytes, 48 h; Potency, µM (highest dose often 28.7 µM), most hits filed as inhibitors; 310,000 compounds, 5.9% hits
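Read-out is firefly luciferase luminescence from an integrated reporter in P. falciparum, so falling signal marks reduced parasite growth. Infected erythrocytes were at 2% hematocrit and 0.1% parasitemia (final) in Albumax-supplemented RPMI 1640.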
Of the large screens only hits and unclear results are named; the others gave an inactive call. Unless noted, the call rests on the fitted dose curve; in most records, active means well fitted curve in the direction sought with a large enough effect; inconclusive means small, poorly fitted or top-dose-only effect, or another doubt; inactive means no such curve, though single readings can be large; an effect the other way counts as inactive or inconclusive.

COc1ccc(CN(CCC(c2ccccc2)C2CCOC(C)(C)C2)C(C)=O)cc1 (stereo unspecified)	Pf growth 48h 13µM
COc1ccc(OCCn2nnc3sc4c(c3c2=O)CCC(C(C)(C)C)C4)cc1 (stereo unspecified)	none (no result: Pf growth 96h, AMA1 RON2 block, Pf growth 48h)
CC(=O)Oc1ccc2ccccc2c1C(NC(=O)Cc1ccccc1)c1ccc(Cl)cc1 (stereo unspecified)	Vaccinia Venus inconclusive, Vaccinia mCherry 28.2µM, Pf growth 96h 2.94µM, Pf growth 48h 4.65µM
COCCn1c(CNC(=O)c2cccc(C)c2)nc2cccnc21	none (no result: Pf growth 96h, AMA1 RON2 block, Pf growth 48h)
CCn1ccc2cc(S(=O)(=O)N3CCC(C(=O)NCCc4ccc(SC)cc4)CC3)ccc21	none (no result: Pf growth 96h, AMA1 RON2 block, Pf growth 48h)
O=C(OCCCN1CCCCC1)c1ccc(O)cc1	Pf growth 96h 2.6µM (no result: Vaccinia mCherry)
COc1cc(CN(C(=O)COc2ccc(F)cc2)c2ccccn2)cc(OC)c1OC	none (no result: Pf growth 96h, AMA1 RON2 block, Pf growth 48h)
COc1ccc(S(=O)(=O)N2CCCCCC2)cc1NC(=O)Cc1cc(OC)c(OC)c(OC)c1	Pf growth 96h 3.7µM, Pf growth 48h inconclusive
COc1ccc(OCc2nnc(SCC(=O)N3CCCC3)o2)cc1	Pf growth 96h inconclusive
CCCCC(=O)N1CCN(c2nc3ccc(OCC)cc3s2)CC1	Pf growth 96h 12µM, Pf growth 48h inconclusive (no result: Vaccinia Venus, Vaccinia mCherry)
O=C(Cn1c2[n+](c3ccccc31)CC(O)CS2)c1ccccc1 (stereo unspecified)	Pf growth 48h 2.1µM
CCOC(=O)/C=C1/N(C)c2ccccc2C1(C)C	none
Cc1cc(OCCn2c(CCNC(=O)C3CCCCC3)nc3ccccc32)ccc1Cl	Vaccinia Venus inconclusive (no result: Pf growth 96h, AMA1 RON2 block, Pf growth 48h)
O=C(Cc1ccc([N+](=O)[O-])cc1)OCc1ccc([N+](=O)[O-])cc1	Pf growth 48h inconclusive
O=C(NCc1nnc(SCC(=O)N2CCN(c3ccccc3)CC2)o1)c1c(F)cccc1Cl	Pf growth 96h 10µM
COCCOC(=O)C1=C(C)NC(=O)N(C(C)=O)C1c1ccc(Cl)cc1 (stereo unspecified)	Pf growth 96h 2.3µM, Pf growth 48h inconclusive
Cc1cccc(-c2nc(-c3ccncc3)no2)c1	Pf growth 96h 10.4µM
COc1cccc(CNC(=O)CN2C(=O)NC(c3ccccc3)(c3ccccc3)C2=O)c1	none
Cc1ccc(-c2cc(C(=O)Nc3ccccc3C(N)=O)c3ccccc3n2)o1	none (no result: Pf growth 96h, Pf growth 48h)
CC(=O)c1cc(-c2ccccc2)n(CCC(=O)NCc2ccc(C)cc2)c1C	none (no result: Pf growth 96h, AMA1 RON2 block, Pf growth 48h)
Cn1c(=O)n(C/C=C/c2ccccc2)c(=O)c2c1nc1n2CCCN1Cc1ccccc1	Pf growth 96h 15µM, AMA1 RON2 block inconclusive, Pf growth 48h 13µM (no result: Vaccinia Venus, Vaccinia mCherry)
COc1cc2nc(N3CCCC(O)C3)c(CNCc3ccccc3F)cc2c(OC)c1OC (stereo unspecified)	none (no result: Pf growth 96h, AMA1 RON2 block, Pf growth 48h)
Cc1ccccc1-n1ncc2c(SCC(=O)N3c4ccccc4CC3C)ncnc21 (stereo unspecified)	Vaccinia Venus inconclusive, Pf growth 96h inconclusive, Pf growth 48h inconclusive
COc1ccc(C(=O)Nc2cc(-c3nc4ncccc4o3)ccc2C)cc1Br	none (no result: Pf growth 96h, AMA1 RON2 block, Pf growth 48h)
Brc1cccc[n+]1CCCCCC[n+]1ccccc1Br	none (no result: Pf growth 96h, AMA1 RON2 block, Pf growth 48h)
COC(=O)CN1C(=S)N(Cc2ccccc2)C(=O)C1CC(=O)Nc1ccc(Br)cc1 (stereo unspecified)	Vaccinia Venus inconclusive, Pf growth 96h inconclusive, Pf growth 48h 14.7µM (no result: Vaccinia mCherry)
Cc1c(Cl)cccc1NC(=O)CSc1sc2c(O)cc(=O)[nH]c2c1C#N	none
CCC1=C(OC(=O)N(CC)CC)N2C(=O)OC(=NCCOC)[C@]2(Cc2ccccc2)[C@H]2C1=CC[C@H]1C(=O)N(C)C(=O)[C@H]12	Pf growth 96h inconclusive, Pf growth 48h 10µM
CCC(C(=O)NCCc1ccco1)n1nc(C)c2c(C)n(-c3ccccc3)nc2c1=O (stereo unspecified)	none (no result: Vaccinia Venus, Vaccinia mCherry)
Cc1ccc(NC(=O)Cc2c[nH]c3ccccc23)cc1S(=O)(=O)N1CCCCCC1	Pf growth 96h 11.7µM, Pf growth 48h 13.1µM
OC(CNC1Cc2ccccc2C1)c1ccccc1 (stereo unspecified)	Pf growth 96h 13µM, Pf growth 48h 12µM
Cn1cc(-c2cc3n(n2)CCC(=O)N3CCCC(=O)Nc2ccccc2F)c2ccccc21	none (no result: Pf growth 96h, AMA1 RON2 block, Pf growth 48h)
COc1cccc(-n2c(=O)c3c(C)c(C)sc3n(Cc3ccccc3C#N)c2=O)c1	none (no result: Pf growth 96h, AMA1 RON2 block, Pf growth 48h)
O=C(CN1C(=O)CCc2cc(S(=O)(=O)N3CCOCC3)ccc21)NCc1ccccc1	none (no result: Pf growth 96h, AMA1 RON2 block, Pf growth 48h)
OC(C[n+]1ccccc1)c1ccccc1 (stereo unspecified)	Pf growth 96h 0.66µM, Pf growth 48h inconclusive (no result: Vaccinia Venus, Vaccinia mCherry)
O=C(COc1ccccc1Cl)N1CCN(c2ccc([N+](=O)[O-])c(N3CCCCC3)c2)CC1	Pf growth 96h inconclusive, Pf growth 48h inconclusive
Cc1ccnc(N2C(=O)C3C4CC(C(Br)C4Br)C3C2=O)c1 (stereo unspecified)	Pf growth 96h 9.3µM
CCOc1ccc(NC(=O)CCNS(=O)(=O)c2ccc3c(c2)CCCC(=O)N3)cc1	none (no result: Pf growth 96h, AMA1 RON2 block, Pf growth 48h)
